The nature of assay [1]: NCI Yeast Anticancer Drug Screen. Data for the rad50 strain (AID 155).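 Further: 0% = growth of vehicle-only cultures of the same strain.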 Conditions: S. cerevisiae rad50 strain growth inhibition, stronger effect = higher value. The method in brief: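 Readout: growth inhibition relative to vehicle-treated cultures. Compound exposure was carried out in a genetically defined yeast strain deficient in DNA damage repair.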
The nature of assay [2]: NCI Yeast Anticancer Drug Screen. Data for the mec2-1 strain (AID 157). The conditions noted are these: S. cerevisiae mec2-1 strain, stronger effect = higher value. The method in brief:
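Cells of the genetically defined mec2-1 yeast strain are incubated with test compound. Inhibition of growth is calculated against vehicle-treated controls.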

Assay [3] in a line: NCI Yeast Anticancer Drug Screen. Data for the sgs1 mgt1 strain (AID 161).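 Further: 0% = growth of cultures given vehicle only.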 Conditions: S. cerevisiae sgs1 mgt1 strain, stronger effect = higher value. The method in brief:
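Test agents were incubated with a DNA-repair-mutant yeast strain. Growth was then read and compared against vehicle-treated controls.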

The nature of assay [4]: NCI Yeast Anticancer Drug Screen. Data for the cln2 rad14 strain (AID 165).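 Further: 0% = growth equal to vehicle treated cultures.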 The conditions noted are these: S. cerevisiae cln2 rad14 strain, stronger effect = higher value. A digest of the protocol: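 The screen exposed genetically defined yeast (cln2 rad14) to test compounds and scored growth inhibition relative to vehicle-treated controls.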
Assay [5] can be described thus: NCI Yeast Anticancer Drug Screen. Data for the bub3 strain (AID 167). Conditions: S. cerevisiae bub3 mutant strain, stronger effect = higher value. A digest of the protocol:
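Readout: yeast growth inhibition, expressed relative to vehicle-only wells. The test organism is a mutant strain from a panel with lesions in DNA repair or checkpoint genes.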

Assay [6] is described as follows: NCI Yeast Anticancer Drug Screen. Data for the mlh1 rad18 strain (AID 175). The conditions noted are these: S. cerevisiae mlh1 rad18 strain growth inhibition, stronger effect = higher value. The method in brief:
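Compound-treated yeast growth, normalised to vehicle controls. Strain bears defined DNA repair mutations.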

The mark [7] stands for this setting: at 5.0 µM (retest, dose inferred, filed as 0.5).
Setting [8] is: at 50.0 µM (retest, dose inferred, filed as 5.0).

Compounds without any hit were thinned out: in the full panel of roughly 79,000, 15% have a hit. Values without a mark were called inactive. Active and inactive are the calls of the source. No stated cut-off is given here; in the data, active means growth inhibition above about 70%; inactive means the rest.

For `COc1ccc(C(SCC(N)C(=O)O)(c2ccc(OC)cc2)c2ccc(OC)cc2)cc1` (stereo not drawn), the growth inhibition in assay [1] (setting [7]) was -11%; in assay [1] (setting [8]), 97% (active); in assay [1] (at 50.0 µM) it was 94.7% (active); in assay [2] (setting [7]) it was -7%; in assay [2] (setting [8]) it was 99% (active); in assay [2] (at 50.0 µM), 96.3% (active). For the same compound, the growth inhibition in assay [3] (setting [7]) was -4%; in assay [3] (setting [8]), 99% (active); in assay [3] (at 50.0 µM), 96.3% (active); in assay [4] (setting [7]), -7%; in assay [4] (setting [8]), 98% (active); in assay [4] (at 50.0 µM), 94.7% (active). For the same compound, the growth inhibition in assay [5] (setting [7]) was 15%; in assay [5] (setting [8]) it was 98% (active); in assay [5] (at 50.0 µM), 96.5% (active); in assay [6] (setting [7]), -6%; in assay [6] (setting [8]), 98% (active); in assay [6] (at 50.0 µM), 96% (active).
In the case of `Oc1ccccc1C(c1ccccc1O)C(Cl)(Cl)Cl`, the growth inhibition is 94% (active) in assay [1] (setting [7]); 96% (active) in assay [1] (setting [8]); 95.7% (active) in assay [1] (at 50.0 µM); 96% (active) in assay [2] (setting [7]); 97% (active) in assay [2] (setting [8]); 98.5% (active) in assay [2] (at 50.0 µM). The growth inhibition in assay [3] (setting [7]) is 94% (active); in assay [3] (setting [8]) it was 96% (active); in assay [3] (at 50.0 µM), 97.3% (active); in assay [4] (setting [7]), 97% (active); in assay [4] (setting [8]), 96% (active); in assay [4] (at 50.0 µM), 95% (active). In addition, the growth inhibition in assay [5] (setting [7]) is 84% (active); in assay [5] (setting [8]), 96% (active); in assay [5] (at 50.0 µM), 98.2% (active); in assay [6] (setting [7]) it was 91% (active); in assay [6] (setting [8]) it was 96% (active); in assay [6] (at 50.0 µM) it was 98% (active).
Consider `CC(C)(C)C(=O)CC(=O)C(F)(F)C(F)(F)C(F)(F)F.CC(C)(C)C(=O)CC(=O)C(F)(F)C(F)(F)C(F)(F)F.CC(C)(C)C(=O)CC(=O)C(F)(F)C(F)(F)C(F)(F)F.[Fe]`, for which the growth inhibition in assay [1] (setting [7]) was 21%; in assay [1] (setting [8]), 85% (active); in assay [1] (at 50.0 µM), 38.5%; in assay [2] (setting [7]), 5%; in assay [2] (setting [8]) it was 88% (active); in assay [2] (at 50.0 µM), 9.3%. Also, the growth inhibition is 43% in assay [3] (setting [7]); 88% (active) in assay [3] (setting [8]); 74.9% (active) in assay [3] (at 50.0 µM); 13% in assay [4] (setting [7]); 91% (active) in assay [4] (setting [8]); 19.8% in assay [4] (at 50.0 µM). Also, the growth inhibition in assay [5] (setting [7]) was -1%; in assay [5] (setting [8]) it was 37%; in assay [5] (at 50.0 µM), -1.15%; in assay [6] (setting [7]), 32%; in assay [6] (setting [8]) it was 93% (active); in assay [6] (at 50.0 µM), 84.5% (active).
Take `CCCCCCCCCCCCCCCCCCn1[se]c2ccccc2c1=O`: the growth inhibition was 7% in assay [1] (setting [7]); 7% in assay [1] (setting [8]); 69.3% in assay [1] (at 50.0 µM); 16% in assay [2] (setting [7]); 16% in assay [2] (setting [8]); 45.4% in assay [2] (at 50.0 µM). The growth inhibition is 17% in assay [3] (setting [7]); 17% in assay [3] (setting [8]); 83.8% (active) in assay [3] (at 50.0 µM); 15% in assay [4] (setting [7]); 15% in assay [4] (setting [8]); 59.1% in assay [4] (at 50.0 µM). Also, the growth inhibition is 0% in assay [5] (setting [7]); 0% in assay [5] (setting [8]); 76.5% (active) in assay [5] (at 50.0 µM); -1% in assay [6] (setting [7]); -1% in assay [6] (setting [8]); 33.5% in assay [6] (at 50.0 µM).
As to `CSC(=S)NNC(C)c1nccc2ccccc12` (stereo not drawn), the growth inhibition in assay [1] (setting [7]) was 23%; in assay [1] (setting [8]), 97% (active); in assay [1] (at 50.0 µM), 97.8% (active); in assay [2] (setting [7]) it was -3%; in assay [2] (setting [8]), 98% (active); in assay [2] (at 50.0 µM) it was 98.8% (active). The growth inhibition in assay [3] (setting [7]) was 29%; in assay [3] (setting [8]), 97% (active); in assay [3] (at 50.0 µM) it was 98.8% (active); in assay [4] (setting [7]), -8%; in assay [4] (setting [8]), 97% (active); in assay [4] (at 50.0 µM), 97.8% (active). In addition, the growth inhibition in assay [5] (setting [7]) was -7%; in assay [5] (setting [8]), 97% (active); in assay [5] (at 50.0 µM) it was 98.2% (active); in assay [6] (setting [7]), 2%; in assay [6] (setting [8]) it was 97% (active); in assay [6] (at 50.0 µM), 98.8% (active).
Turning to `NC(=O)NC(CC(=O)O)C(=O)O` (stereo not drawn), the growth inhibition in assay [1] (setting [7]) is -6%; in assay [1] (setting [8]), 12%; in assay [1] (at 50.0 µM), -19.9%; in assay [2] (setting [7]), -7%; in assay [2] (setting [8]) it was -4%; in assay [2] (at 50.0 µM), -4.35%. The growth inhibition in assay [3] (setting [7]) is -8%; in assay [3] (setting [8]) it was -5%; in assay [3] (at 50.0 µM), -6%; in assay [4] (setting [7]) it was -3%; in assay [4] (setting [8]) it was -4%; in assay [4] (at 50.0 µM), 65.8%. In addition, the growth inhibition is 3% in assay [5] (setting [7]); -6% in assay [5] (setting [8]); -29.8% in assay [5] (at 50.0 µM); -8% in assay [6] (setting [7]); 4% in assay [6] (setting [8]); -1.7% in assay [6] (at 50.0 µM).
